# Measurements from PubChem BioAssay (NCATS).
# “And” between values parts separate entries of the source, which are not always exact repeats. Equal entries are not always repeated. Records with an inconclusive call do not appear. The source made the active and inactive calls. Unless noted, calls come from the whole dose curve; as a rule, active = well fitted curve in the direction sought with a large enough effect; inconclusive = small, poorly fitted or top-dose-only effect, or another doubt; inactive = no such curve, though single readings can be large; an effect the other way counts as inactive or inconclusive.
# What was measured:
# [1] = Cytotoxicity counterscreen for NFkB agonists and antagonists (AID 624476); note: potency is the fitted concentration of half-maximal effect
# [2] = qHTS Assay for Identification of Small Molecule Agonists for NFkB Signaling Pathway. (AID 624478);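 note: compounds tested together with TNF alpha at its EC50 of 10 pM; 0% is about no effect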
# Summary of the method: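 ME-180 cervical carcinoma, stable NFkB-RE beta-lactamase reporter; 1000 cells/well, overnight attachment; cpd + TNF alpha 10 pM final, 5 h 37 C; LiveBLAzer 2 h RT; FRET 460/530 nm, ex 405 nm.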
# [3] = Cell Proliferation Assay against the TMD8 Cell Line (AID 651645); details: TMD8 DLBCL cell line proliferation/viability; at 46.1 µM (top of the series) unless noted;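 note: cells exposed to compound for 48 h before reading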
# Summary of the method: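 Seed log-phase TMD8 cells in RPMI containing 5% FBS, add compounds at once, incubate 48 hours at 37C. Equilibrate to room temperature, add CellTiter-Glo, read luminescence after 15 minutes and express relative to DMSO and bortezomib controls.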
# [4] = Cell Proliferation Assay against the TMD8 Cell Line (Caspase readout at 8 hrs) (AID 651713); note: potency is the fitted concentration of half-maximal effect
# Summary of the method: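 Seed log-phase TMD8 cells, add compound by pin tool, incubate 8 h at 37C under 5% CO2, equilibrate to room temperature, add Caspase-Glo, wait 15 min, read luminescence; percent activity uses DMSO and 9.2 uM bortezomib controls.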
# [5] = qHTS Assay for Identification of Small Molecule Antagonists for NFkB Signaling Pathway. (AID 624479; calls by dose curve;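 note: pathway stimulated with TNF alpha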; note: potency is the fitted concentration of half-maximal effect)
# [6] = Cell Proliferation Assay against the HBL1 Cell Line (AID 651646); details: HBL1 DLBCL cells; at 92.2 µM (top of the series) unless noted;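 note: cells exposed to compound for 48 h before reading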
# Summary of the method: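 Luminescent ATP read-out (CellTiter-Glo) after 48 h compound exposure of HBL1 cells at 37 °C; percent activity was scaled between DMSO as 100% and 9.2 uM bortezomib (final) as 0%.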
# [7] = Cell Proliferation Assay against the TMD8 Cell Line (Caspase readout at 16 hrs) (AID 651712); details: TMD8 lymphoma cells, caspase activation luminescence; note: potency is the fitted concentration of half-maximal effect
# Summary of the method: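 Apoptotic response of TMD8 cells was judged from caspase 3/7 activation following a 16 hour compound incubation at 37 °C. Luminescent signal was converted to percent activity, with DMSO set as 0% and 9.2 uM final bortezomib as 100%.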
# [8] = qHTS assay for small molecule agonists of the antioxidant response element (ARE) signaling pathway (AID 651741; active = well fitted activation curve with a large enough effect in the signal ratio; the % refers to the signal ratio; note: potency is the fitted concentration of half-maximal effect; for activation: % of control where 0% means no effect)
# Summary of the method: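 Quantitative HTS in HepG2 cells stably expressing an ARE-beta-lactamase reporter; 16 h compound exposure at 37 C, followed by 2 h room-temperature incubation with LiveBLAzer B/G FRET substrate and fluorescence measurement.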
# [9] = qHTS assay for small molecule disruptors of the mitochondrial membrane potential - 1 hr assay (AID 651754; calls by dose curve; note: nearly all actives have a fitted effect of over 35% in size; note: potency is the fitted concentration of half-maximal effect)
# Summary of the method: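 HepG2, 2,000 cells/well, overnight attachment; cpd or DMSO 1 hr, 37C/5% CO2; Mito-MPS dye 30 min, 37C; fluorescence monomer (490/535) and aggregate (540/590).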
# [10] = qHTS assay for small molecule disruptors of the mitochondrial membrane potential - 5 hr assay (AID 651755; calls by dose curve; note: nearly all actives have a fitted effect of over 40% in size; note: potency is the fitted concentration of half-maximal effect)
# Summary of the method: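 HepG2, 2,000 cells/well, overnight attach; cpd or DMSO 5 hr, 37C/5% CO2; Mito-MPS 30 min 37C; fluor 490/535 + 540/590 nm.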
# [11] = qHTS assay to identify small molecules that stimulate interleukin-8 (IL-8) secretion (AID 651758; active = well fitted activation curve with a large enough effect in the signal ratio; the % refers to the signal ratio; note: potency is the fitted concentration of half-maximal effect; for activation: 0% is about no effect)
# Summary of the method: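 Secreted IL-8 measured by TR-FRET sandwich (cryptate and XL665 antibodies) from THP-1 cells exposed to compound overnight (16 hrs, 37 C).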
# [12] = target: Peroxisome proliferator-activated receptor alpha (Homo sapiens) (UniProt Q07869); test: qHTS assay for small molecule agonists of the peroxisome proliferator-activated receptor alpha (PPARalpha) signaling pathway (AID 651778); details: PathHunter PPARalpha complementation, chemiluminescence, 6 h; max response: stronger effect = higher value; note: potency is the fitted concentration of half-maximal effect; for max response: % of control where 0% means no effect
# Summary of the method: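 Chemiluminescence from complemented enzyme reported PPARalpha activation in cells after 6 hr of compound treatment at 37 C. The detection reagent was incubated for 60 min at room temperature, and compounds were scored as agonists.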
# [13] = qHTS assay for small molecule activators of the p53 signaling pathway (AID 651743; active = well fitted activation curve with a large enough effect in the signal ratio, not every such curve was filed as active; the % refers to the signal ratio; note: potency is the fitted concentration of half-maximal effect; for activation: % of control where 0% means no effect); details: HCT-116 p53RE-bla, beta-lactamase FRET ratio, 16 h; activation: stronger effect = higher value
# Summary of the method: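 Read-out is fluorescence intensity from the LiveBLAzer B/G FRET substrate, added for 2 hours at room temperature after HCT-116 p53RE-bla cells had been incubated with compounds for 16 hours at 37 C.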
# [14] = target: Tumor necrosis factor (Homo sapiens) (UniProt P01375); test: qHTS assay to identify small molecules that stimulate Tumor Necrosis Factor-alpha (TNF-alpha) secretion (AID 651757; active = well fitted curve in the direction sought with a large enough effect in the signal ratio; the % refers to the signal ratio; note: 0% is about no effect)
# Summary of the method: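 Read-out is HTRF, a TR-FRET sandwich of cryptate- and XL665-labeled anti-TNF-alpha antibodies detecting cytokine secreted by THP-1 cells. Cells had been incubated with test compounds at 37 C for 17 hrs beforehand.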
# [15] = qHTS assay for environmental chemicals that activate the Aryl hydrocarbon Receptor (AhR) signaling pathway (AID 651777); details: 1A2-DRE human hepatoma cells, luciferase, 24 h; activation: stronger effect = higher value; note: % of control where 0% means no effect; nearly all actives have a fitted effect of over 15% in size
# Summary of the method: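 Quantitative HTS in stably transfected human liver-derived cells whose luciferase gene sits downstream of the CYP1A2 promoter and dioxin response element. After 24 hr exposure at 37 C, One-Glo luminescence was measured.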
# [16] = target: Tumor susceptibility gene 101 protein (Homo sapiens) (UniProt Q99816); test: qHTS Assay for Iinhibitors of HIV-1 Budding by Blocking the Interaction of PTAP/TSG101: Hit Validation (AID 651600); details: PTAP peptide/TSG101 UEV interaction, biochemical assay; note: potency is the fitted concentration of half-maximal effect; nearly all actives have a fitted effect of over 70% in size
# Summary of the method: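 Displacement of a FITC-labeled PTAP-motif peptide (50 nM) from the Tsg101 binding domain (10 uM) was monitored by fluorescence polarization after a 20 min room-temperature incubation.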
# Tumor necrosis factor (Homo sapiens), sequence (P01375 whole entry, looked up): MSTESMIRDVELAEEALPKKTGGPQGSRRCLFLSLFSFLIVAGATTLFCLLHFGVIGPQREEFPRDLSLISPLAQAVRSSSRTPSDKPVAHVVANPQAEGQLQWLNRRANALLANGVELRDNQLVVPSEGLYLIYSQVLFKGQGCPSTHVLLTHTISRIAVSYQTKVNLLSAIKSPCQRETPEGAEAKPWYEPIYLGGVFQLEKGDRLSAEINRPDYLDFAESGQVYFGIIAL
# Peroxisome proliferator-activated receptor alpha (Homo sapiens), sequence (Q07869 whole entry, looked up): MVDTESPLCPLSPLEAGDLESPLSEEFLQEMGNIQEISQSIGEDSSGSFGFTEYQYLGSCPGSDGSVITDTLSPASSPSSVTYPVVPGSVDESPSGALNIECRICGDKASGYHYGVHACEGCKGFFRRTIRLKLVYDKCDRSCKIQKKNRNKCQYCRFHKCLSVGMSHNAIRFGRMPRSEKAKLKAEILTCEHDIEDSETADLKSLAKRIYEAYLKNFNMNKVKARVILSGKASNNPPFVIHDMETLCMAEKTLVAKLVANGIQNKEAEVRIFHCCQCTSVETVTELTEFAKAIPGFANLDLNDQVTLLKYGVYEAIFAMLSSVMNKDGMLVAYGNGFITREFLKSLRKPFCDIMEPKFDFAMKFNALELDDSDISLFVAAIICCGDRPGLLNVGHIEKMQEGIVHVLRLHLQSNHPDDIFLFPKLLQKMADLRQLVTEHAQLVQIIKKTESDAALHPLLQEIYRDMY
# Tumor susceptibility gene 101 protein (Homo sapiens), sequence (Q99816 whole entry, looked up, the tested form may be a part): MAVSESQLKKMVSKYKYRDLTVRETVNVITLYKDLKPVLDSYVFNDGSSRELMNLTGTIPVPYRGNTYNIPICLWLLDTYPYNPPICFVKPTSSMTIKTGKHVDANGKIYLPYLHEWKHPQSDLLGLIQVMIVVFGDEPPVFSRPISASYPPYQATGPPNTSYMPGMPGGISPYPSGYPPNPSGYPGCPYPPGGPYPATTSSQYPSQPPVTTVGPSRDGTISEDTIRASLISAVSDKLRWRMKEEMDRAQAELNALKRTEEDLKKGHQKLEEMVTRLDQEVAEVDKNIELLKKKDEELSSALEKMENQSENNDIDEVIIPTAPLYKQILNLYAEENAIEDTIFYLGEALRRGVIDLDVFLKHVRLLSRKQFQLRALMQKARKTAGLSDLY
smiles,measurement,setting,value
COc1cc2c(cc1O)CC[C@@H]1[C@@H]2CC[C@]2(C)[C@@H](O)CC[C@@H]12,Potency,[1],inactive
same,outcome,[2],inactive
same,viability (% of control),[3],24.3%
same,Potency,[4],inactive
Nc1ccn([C@@H]2O[C@H](CO)[C@@H](O)C2(F)F)c(=O)n1,Potency,[1],inactive
same,outcome,[2],inactive
same,Potency,[5],inactive
same,viability (% of control),[3],1.47% [at 92.2 µM]
same,"viability, percent of control",[6],55.7%
same,Potency,[7],0.0382 µM (active)
Oc1ccc(O)cc1,Potency,[8],2.11 µM (active)
same,Potency,[9],inactive
same,Potency,[10],inactive
same,Potency,[11],66.8 µM (active)
same,max response,[12],-2.94% (inactive)
C[C@]12CC[C@@H]3c4ccc(O)cc4CC[C@H]3[C@@H]1CC[C@@H]2O,activation,[13],8.17% (inactive)
same,outcome,[14],inactive
same,activation,[15],1.98% (inactive)
same,max response,[12],0.86% (inactive)
COc1cccc2c1C(=O)c1c(O)c3c(c(O)c1C2=O)C[C@@](O)(C(C)=O)C[C@@H]3O[C@H]1C[C@H](N)[C@H](O)[C@H](C)O1,Potency,[16],16.3 µM (active)
same,Potency,[9],6.68 µM (active)
same,Potency,[10],5.96 µM (active)
same,max response,[12],-9.3% (inactive)
CC(O)(P(=O)(O)O)P(=O)(O)O,Potency,[8],inactive
same,activation,[15],0.149% (inactive)
same,max response,[12],0.583% (inactive)
C=CCc1ccc(O)c(OC)c1,Potency,[8],inactive
same,activation,[13],0.303% (inactive) and -4.38% (inactive)
same,outcome,[14],inactive
same,activation,[15],1.13% (inactive) and 0.0788% (inactive)
same,max response,[12],-0.867% (inactive) and -4.24% (inactive)
COC1=CC(=O)C[C@@H](C)[C@]12Oc1c(Cl)c(OC)cc(OC)c1C2=O,Potency,[9],inactive
same,Potency,[10],inactive
same,Potency,[11],inactive
same,activation,[15],0.113% (inactive)
same,max response,[12],2.03% (inactive)
CC(C)(Oc1ccc(Cl)cc1)C(=O)O,Potency,[8],inactive
same,activation,[13],0.845% (inactive)
same,activation,[15],-2.05% (inactive)
same,max response,[12],8.18% (inactive)
CN(C)C(=S)SC(=S)N(C)C,activation,[13],-1.54% (inactive)
same,activation,[15],-0.314% (inactive)
same,max response,[12],0.0294% (inactive)
C=C(CC)C(=O)c1ccc(OCC(=O)O)c(Cl)c1Cl,Potency,[8],2.37 µM (active)
same,outcome,[14],inactive
same,activation,[15],2.74% (inactive)
same,max response,[12],-4.86% (inactive)
CN(C)/N=N/c1nc[nH]c1C(N)=O,Potency,[8],inactive
same,Potency,[11],75 µM (active)
same,activation,[15],1.65% (inactive)
same,max response,[12],-3.55% (inactive)
Oc1c(Cl)cc(Cl)cc1Sc1cc(Cl)cc(Cl)c1O,Potency,[13],7.94 µM (active) and 14.1 µM (active)
same,Potency,[9],10.6 µM (active)
same,Potency,[10],13.3 µM (active)
same,outcome,[14],inactive
same,activation,[15],4.24% (inactive) and -3.25% (inactive)
same,Potency,[12],28.2 µM (active) and 25.1 µM (active)
COc1cccc2c1C(=O)c1c(O)c3c(c(O)c1C2=O)C[C@@](O)(C(=O)CO)C[C@@H]3O[C@H]1C[C@H](N)[C@H](O)[C@H](C)O1,Potency,[1],0.0332 µM (active)
same,outcome,[2],inactive
same,Potency,[5],6.68 µM (active)
same,viability (% of control),[3],0.7%
same,"viability, percent of control",[6],20.5% [at 46.1 µM]
same,Potency,[7],0.0372 µM (active)
same,Potency,[4],3.32 µM (active)
same,Potency,[13],1.58 µM (active)
same,Potency,[9],2.66 µM (active)
same,Potency,[10],2.66 µM (active)
same,activation,[15],1.88% (inactive)
same,max response,[12],-6.93% (inactive) and -6.66% (inactive)
O=c1ccc2ccccc2o1,Potency,[8],501 µM (active)
same,activation,[13],-4.62% (inactive) and -2.73% (inactive) and -3.41% (inactive)
same,outcome,[14],inactive
same,Potency,[11],inactive
same,activation,[15],-0.0038% (inactive) and -0.214% (inactive) and 9.96% (inactive)
same,max response,[12],-5.67% (inactive) and -0.649% (inactive) and -3.56% (inactive)
